# In PubChem BioAssay:
# Where “and” joins values, the source holds several entries; their conditions need not be identical. Identical values can stand only once. Results filed as inconclusive are left out. Calls of active or inactive are those of the source.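 The calls were made as follows, unless noted: active = mean z-score across replicates of 1.96 or higher in either the MELAS or the Rieske mutant cell line; inactive = the rest.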
# Legend:
# [1] = P. berghei load reduction in hepatocytes – cell-based, HepG2, luciferase luminescence, HepG2 viability, primary screen (AID 624349; in the data active = parasite load remaining mostly below about 12%, no sharp cut-off; inactive = mostly above about 10%;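 also: 100% = mean of DMSO negative control wells on the same plate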); details: P. berghei liver stage in HepG2, luciferase luminescence, concentration not given here; parasite load remaining: stronger effect = lower value; viability: measured here: HepG2 viability without parasites
# [2] = Wnt pathway potentiators raising nuclear beta-catenin – imaging, WNT3A-conditioned medium, mouse C2C12, NPC library, primary screen (AID 1117326; in the data active = nuclear beta-catenin stimulation mostly above about 4.2%, no sharp cut-off; inactive = mostly below about 10%); details: stronger effect = higher value
# [3] = stimulators of insulin release from INS-1E, primary screen, cell-based, 5 mM glucose, NPC library (AID 1117329;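 active = compound raises insulin release from rat beta cells at 5 mM glucose, no numeric limit stated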); details: rat INS-1E insulin secretion, at 10 µM, stronger effect = higher value
# [4] = growth inhibition of GSK3B-pretreated HCT116 cells – cell-based, CellTiter-Glo, 0.2 to 20 µM (AID 1117336;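 active = compounds lowering colon cancer cell viability after pretreatment blocking the GSK3B kinase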); details: HCT116 viability after GSK3B inhibitor, at 20 µM, stronger effect = higher value
# [5] = inhibition of endothelial tube formation, primary screen, imaging, VEGF stimulated, CD31 staining, tube area, NPC library (AID 1117340;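 active = compound that reduces growth-factor-driven endothelial tube area in a mixed cell culture, no cutoff stated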); details: VEGF-stimulated ADSC/ECFC co-culture, at 10 µM, stronger effect = higher value
# [6] = GLP1 release stimulators, primary, NCI-H716, NPC library (AID 1117341;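 active = compound raises GLP1 secretion from the human gut endocrine cells, with no numeric limit stated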); details: NCI-H716 cells, at 10 µM, stronger effect = higher value
# [7] = HCT116 colon cancer cell growth inhibition, primary screen, CellTiter-Glo luminescence, NPC library (AID 1117342;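 active = compounds that lower survival of HCT116 colon cancer cells in the luminescence readout, no numeric limit stated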); details: at 20 µM (top of the series)
# [8] = reduced SW480 viability measured with CellTiter-Glo, NPC library, primary (AID 1117343;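 active = compounds that lower viability of the colon cancer cells in the luminescence readout, with no numeric limit stated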); details: CellTiter-Glo luminescence; at 20 µM (top of the series) unless noted
# [9] = NPC library primary testing for decreased DLD-1 cell viability via CellTiter-Glo (AID 1117346;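 active = compounds that lower survival of DLD-1 colon cancer cells in the luminescence readout, no cutoff given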); details: DLD-1 viability, CellTiter-Glo luminescence; at 20 µM (top of the series)
# [10] = viability loss with induced miR-34 in A549 – imaging, A549 dox-inducible miR-34, nuclei and caspase counts, primary screen (AID 1347080;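 active = compounds whose cell count with miR-34 switched on is under 0.7 times the count with it off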); details: A549 miR-34 inducible, Hoechst nuclei count, 48 h
# [11] = MELAS cybrid and Rieske KO viability enhancers – cell-based, MELAS cybrids, Rieske KO mouse fibroblasts, CellTiter-Glo, primary screen (AID 1508586); details: low glucose;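 also: z relative to plate mean and SD of compound and empty wells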
# [12] = galactose survival enhancers in mitochondrial complex I cybrids – cell-based, galactose medium, ATP luminescence, primary screen (AID 1645843;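 active = z-score of at least 1.8 in each of two replicates, scored against plate mean and spread of sample wells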;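 also: positive z means more ATP and so rescue of galactose-driven cybrid death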); details: complex I mutant cybrid cells, 72 h, stronger effect = higher value
# [13] = target: NAD(+) hydrolase SARM1 (Homo sapiens) (UniProt Q6SZW1); assay: blocking NAD cleavage by SARM1 SAM-TIR – cell lysate, NAD-Glo luminescence (AID 1508614;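 active = compound whose remaining NAD level is above about 45 nM, limit read from the data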;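 also: higher remaining NAD means stronger inhibition of SARM1 NADase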); details: SAM-TIR HEK293T lysate NADase, at 1 µM, stronger effect = higher value
# [14] = compounds altering circadian rhythm period length – cell-based, LOPAC library, luminescence reporter (AID 2774; call rule not given here;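 also: values are relative to mean of DMSO wells on each plate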); details: circadian reporter cells, at 7 µM, actives lie on both sides
# [15] = target: Mitogen-activated protein kinase 7 (Homo sapiens) (UniProt Q13164); assay: Gal4-ERK5 driven luciferase induction – cell-based, HTS, primary screen (AID 1508626;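 active = luciferase signal above three times the same-plate solvent-only control wells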;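 also: luciferase driven by Gal4-ERK5 fusion binding five Gal4 sites before minimal TATA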); details: HeLa Gal4-ERK5 transactivation, 18 h, at 5 µM, stronger effect = higher value
# [16] = target: ATP-dependent translocase ABCB1 (Homo sapiens) (UniProt P08183); assay: P-glycoprotein substrate transport blockade – cell-based (AID 377; in the data active = fluorescence slope change above about 50%); details: MDR1-expressing cells, fluorescent substrate accumulation slope; stronger effect = higher value; concentration not given here
# [17] = compounds altering viability of human ES cells (AID 493140; call rule not given here;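 also: cells exposed to compounds for four days before counting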); details: human embryonic stem cell survival screen; stronger effect = higher value
# [18] = stronger effect = lower value, cell number ratio, induced over uninduced
# [19] = measured here: relative caspase fold change +Dox/-Dox
# [20] = measured here: total cells with miR-34 induction, stronger effect = lower value
# [21] = measured here: total cells without miR-34 induction
# [22] = MELAS cybrid survival, CellTiter-Glo 48 h, stronger effect = higher value
# [23] = Rieske KO mouse fibroblast survival, CellTiter-Glo 72 h
# Sequence of NAD(+) hydrolase SARM1 (Homo sapiens) (Q6SZW1 whole entry, looked up): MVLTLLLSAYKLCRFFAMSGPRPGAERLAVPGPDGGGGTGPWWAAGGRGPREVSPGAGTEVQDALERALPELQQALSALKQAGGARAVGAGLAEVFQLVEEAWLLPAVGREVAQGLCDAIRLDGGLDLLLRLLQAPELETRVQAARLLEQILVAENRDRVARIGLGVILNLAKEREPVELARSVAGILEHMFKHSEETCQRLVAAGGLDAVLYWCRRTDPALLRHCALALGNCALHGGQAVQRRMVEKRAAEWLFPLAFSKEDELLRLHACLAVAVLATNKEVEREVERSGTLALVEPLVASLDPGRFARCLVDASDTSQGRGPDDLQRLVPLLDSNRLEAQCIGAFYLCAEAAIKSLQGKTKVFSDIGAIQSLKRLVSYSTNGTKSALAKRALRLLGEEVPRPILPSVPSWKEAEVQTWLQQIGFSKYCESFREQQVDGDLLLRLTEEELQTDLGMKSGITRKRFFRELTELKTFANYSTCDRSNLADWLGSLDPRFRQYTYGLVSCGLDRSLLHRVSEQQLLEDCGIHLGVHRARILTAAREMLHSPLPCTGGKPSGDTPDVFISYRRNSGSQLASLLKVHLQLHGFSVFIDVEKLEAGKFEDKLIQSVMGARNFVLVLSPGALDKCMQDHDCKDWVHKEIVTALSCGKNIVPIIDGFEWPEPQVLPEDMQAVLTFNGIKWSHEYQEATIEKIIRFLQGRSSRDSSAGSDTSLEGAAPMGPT
# Sequence of Mitogen-activated protein kinase 7 (Homo sapiens) (Q13164 whole entry, looked up, the tested form may be a part): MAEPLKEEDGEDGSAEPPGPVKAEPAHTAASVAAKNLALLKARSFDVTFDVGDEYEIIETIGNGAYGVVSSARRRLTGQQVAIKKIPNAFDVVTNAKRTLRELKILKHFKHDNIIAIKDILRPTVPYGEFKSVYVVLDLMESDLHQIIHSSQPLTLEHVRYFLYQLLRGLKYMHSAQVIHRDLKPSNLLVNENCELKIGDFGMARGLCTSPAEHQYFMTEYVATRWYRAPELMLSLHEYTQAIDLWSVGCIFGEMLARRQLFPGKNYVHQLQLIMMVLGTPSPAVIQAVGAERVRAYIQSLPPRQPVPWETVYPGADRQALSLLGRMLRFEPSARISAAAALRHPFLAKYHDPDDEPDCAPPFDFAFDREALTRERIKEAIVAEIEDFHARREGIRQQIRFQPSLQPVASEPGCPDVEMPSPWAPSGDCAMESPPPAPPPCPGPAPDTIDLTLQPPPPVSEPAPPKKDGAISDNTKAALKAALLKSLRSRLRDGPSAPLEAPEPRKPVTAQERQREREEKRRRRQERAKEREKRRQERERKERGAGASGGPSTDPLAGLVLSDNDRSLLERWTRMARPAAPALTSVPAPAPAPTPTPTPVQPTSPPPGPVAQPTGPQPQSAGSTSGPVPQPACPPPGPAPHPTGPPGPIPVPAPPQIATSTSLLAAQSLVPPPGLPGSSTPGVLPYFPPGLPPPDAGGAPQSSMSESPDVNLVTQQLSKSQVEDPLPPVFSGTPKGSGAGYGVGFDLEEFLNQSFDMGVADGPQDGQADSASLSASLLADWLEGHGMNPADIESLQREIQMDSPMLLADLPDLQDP
# Sequence of ATP-dependent translocase ABCB1 (Homo sapiens) (P08183 whole entry, looked up): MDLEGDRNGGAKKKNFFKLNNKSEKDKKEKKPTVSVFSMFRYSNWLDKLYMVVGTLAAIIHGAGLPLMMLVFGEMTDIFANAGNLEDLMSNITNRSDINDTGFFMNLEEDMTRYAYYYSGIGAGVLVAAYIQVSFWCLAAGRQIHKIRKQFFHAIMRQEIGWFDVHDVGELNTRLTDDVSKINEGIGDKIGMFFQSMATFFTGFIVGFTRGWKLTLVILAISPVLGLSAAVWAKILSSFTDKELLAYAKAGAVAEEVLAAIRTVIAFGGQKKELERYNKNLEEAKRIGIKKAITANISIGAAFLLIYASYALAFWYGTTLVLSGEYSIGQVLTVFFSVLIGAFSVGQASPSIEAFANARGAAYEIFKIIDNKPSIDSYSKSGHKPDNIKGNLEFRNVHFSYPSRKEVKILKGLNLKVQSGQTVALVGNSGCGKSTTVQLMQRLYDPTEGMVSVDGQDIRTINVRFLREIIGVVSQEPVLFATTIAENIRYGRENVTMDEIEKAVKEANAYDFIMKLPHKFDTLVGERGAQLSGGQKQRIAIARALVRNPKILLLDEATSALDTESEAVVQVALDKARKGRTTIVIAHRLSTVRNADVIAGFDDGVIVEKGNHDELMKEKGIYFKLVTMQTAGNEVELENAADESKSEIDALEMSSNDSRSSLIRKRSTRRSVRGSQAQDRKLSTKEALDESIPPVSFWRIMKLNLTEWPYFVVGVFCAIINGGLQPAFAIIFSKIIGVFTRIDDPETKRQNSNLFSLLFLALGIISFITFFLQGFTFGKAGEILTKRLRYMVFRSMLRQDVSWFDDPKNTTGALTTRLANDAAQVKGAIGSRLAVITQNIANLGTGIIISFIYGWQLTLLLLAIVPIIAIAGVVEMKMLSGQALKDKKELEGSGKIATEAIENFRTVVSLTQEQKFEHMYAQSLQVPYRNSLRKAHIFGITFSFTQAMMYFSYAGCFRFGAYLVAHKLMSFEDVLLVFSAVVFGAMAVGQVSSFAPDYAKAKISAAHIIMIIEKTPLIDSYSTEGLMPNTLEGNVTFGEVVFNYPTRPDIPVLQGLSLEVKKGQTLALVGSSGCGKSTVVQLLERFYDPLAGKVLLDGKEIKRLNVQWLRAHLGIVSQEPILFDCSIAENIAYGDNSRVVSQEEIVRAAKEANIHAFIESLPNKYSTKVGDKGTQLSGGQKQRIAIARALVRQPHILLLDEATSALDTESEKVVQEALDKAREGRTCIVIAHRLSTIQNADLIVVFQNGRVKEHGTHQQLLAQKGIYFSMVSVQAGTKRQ
structure (smiles),measurement,setting,value
COc1ccc(-c2cc(=S)ss2)cc1,parasite load remaining,[1],61.1% (inactive)
same,viability,[1],107%
same,nuclear beta-catenin stimulation,[2]; at 10 µM,-1.5% (inactive)
same,nuclear beta-catenin stimulation,"[2]; stimulation, at 2 µM",-0.3%
same,insulin secretion stimulation,[3],3.1% (inactive)
same,viability decrease,[4],11.9% (inactive)
same,tube area decrease,[5],-0.7% (inactive)
same,GLP1 secretion stimulation,[6],-6.2% (inactive)
same,inhibition of viability,[7],27.2% (inactive)
same,viability decrease (inhibition),[8],22.2% (inactive)
same,viability decrease (inhibition),[9],11% (inactive)
same,fold change,[10]; [18],0.899 (inactive)
same,fold change,[10]; [19],1.14
same,cell count,[10]; [20],8880
same,cell count,[10]; [21],9880
same,z-score,[11]; [22],0.776 (inactive) and 0.734 (inactive)
same,z-score,[11]; [23],0.201 and 0.472
same,z-score,[12],0.675 (inactive)
CC[C@H](c1ccc(O)cc1)[C@@H](CC)c1ccc(O)cc1,parasite load remaining,[1],16.7% (inactive)
same,viability,[1],82%
same,nuclear beta-catenin stimulation,[2]; at 10 µM,11.6% (inactive)
same,nuclear beta-catenin stimulation,"[2]; stimulation, at 2 µM",2.5%
same,insulin secretion stimulation,[3],1.4% (inactive)
same,viability decrease,[4],89.6% (active)
same,tube area decrease,[5],20.9% (inactive)
same,GLP1 secretion stimulation,[6],40% (active)
same,inhibition of viability,[7],97% (active)
same,viability decrease (inhibition),[8],118% (active)
same,viability decrease (inhibition),[9],101% (active)
same,fold change,[10]; [18],0.78 (inactive)
same,fold change,[10]; [19],0.948
same,cell count,[10]; [20],7720
same,cell count,[10]; [21],9900
same,z-score,[11]; [22],-1.4 (inactive)
same,z-score,[11]; [23],-0.231
same,remaining NAD,[13],10 nM (inactive)
same,z-score,[12],-0.325 (inactive)
COC(=O)C1=C(C#N)NC(C)=C(C(=O)OC(C)C)C1c1cccc([N+](=O)[O-])c1 (stereo not given),nuclear beta-catenin stimulation,[2]; at 10 µM,-1.3% (inactive)
same,nuclear beta-catenin stimulation,"[2]; stimulation, at 2 µM",2.3%
same,insulin secretion stimulation,[3],-0.1% (inactive)
same,viability decrease,[4],9.8% (inactive)
same,tube area decrease,[5],9.9% (inactive)
same,GLP1 secretion stimulation,[6],-3.9% (inactive)
same,inhibition of viability,[7],56.2% (active)
same,viability decrease (inhibition),[8],65.8% (active)
same,viability decrease (inhibition),[9],29.6% (active)
same,fold change,[10]; [18],0.976 (inactive)
same,fold change,[10]; [19],0.643
same,cell count,[10]; [20],7820
same,cell count,[10]; [21],8010
same,z-score,[11]; [22],-0.465 (inactive) and 0.607 (inactive)
same,z-score,[11]; [23],0.162 and 0.638
O=c1[nH]c2ccccc2n1CCCN1CCN(C(c2ccccc2)c2ccccc2)CC1,period change,[14],0.15 h (inactive)
same,parasite load remaining,[1],29.6% (inactive)
same,viability,[1],106%
same,nuclear beta-catenin stimulation,[2]; at 10 µM,2.7% (inactive)
same,nuclear beta-catenin stimulation,"[2]; stimulation, at 2 µM",2%
same,insulin secretion stimulation,[3],1.95% (inactive)
same,viability decrease,[4],72% (active)
same,tube area decrease,[5],20.5% (inactive)
same,GLP1 secretion stimulation,[6],1.4% (inactive)
same,inhibition of viability,[7],76.3% (active)
same,viability decrease (inhibition),[8],110% (active)
same,viability decrease (inhibition),[9],78.8% (active)
same,fold change,[10]; [18],0.906 (inactive)
same,fold change,[10]; [19],1.22
same,cell count,[10]; [20],8130
same,cell count,[10]; [21],8980
same,z-score,[11]; [22],-0.355 (inactive)
same,z-score,[11]; [23],-0.351
same,z-score,[12],-1.56 (inactive)
O=C(O)Cc1sc(-c2ccccc2)nc1-c1ccc(Cl)cc1,parasite load remaining,[1],43.2% (inactive)
same,viability,[1],106%
same,nuclear beta-catenin stimulation,[2]; at 10 µM,-0.8% (inactive)
same,nuclear beta-catenin stimulation,"[2]; stimulation, at 2 µM",-0.1%
same,insulin secretion stimulation,[3],3.3% (inactive)
same,viability decrease,[4],18.7% (inactive)
same,tube area decrease,[5],11.7% (inactive)
same,GLP1 secretion stimulation,[6],-0.5% (inactive)
same,inhibition of viability,[7],43.2% (inactive)
same,viability decrease (inhibition),[8],32.4% (inactive)
same,viability decrease (inhibition),[9],16.6% (inactive)
same,fold change,[10]; [18],0.887 (inactive)
same,fold change,[10]; [19],0.944
same,cell count,[10]; [20],10000
same,cell count,[10]; [21],11300
same,z-score,[11]; [22],-0.576 (inactive) and -0.0336 (inactive)
same,z-score,[11]; [23],-0.115 and 0.182
same,z-score,[12],1.28 (inactive)
CCCC(=O)OCOC(=O)C1=C(C)NC(C)=C(C(=O)OC)C1c1cccc(Cl)c1Cl (stereo not given),nuclear beta-catenin stimulation,[2]; at 10 µM,15.7% (inactive)
same,nuclear beta-catenin stimulation,"[2]; stimulation, at 2 µM",12.3%
same,insulin secretion stimulation,[3],3.9% (inactive)
same,viability decrease,[4],-9.1% (inactive)
same,tube area decrease,[5],-4.1% (inactive)
same,GLP1 secretion stimulation,[6],5.1% (inactive)
same,inhibition of viability,[7],25.4% (inactive)
same,viability decrease (inhibition),[8],6.5% (inactive)
same,viability decrease (inhibition),[9],14.3% (inactive)
same,fold change,[10]; [18],0.959 (inactive) and 0.978 (inactive)
same,fold change,[10]; [19],0.415 and 0.463
same,cell count,[10]; [20],8260 and 7700
same,cell count,[10]; [21],8610 and 7870
same,z-score,[11]; [22],0.611 (inactive) and -0.319 (inactive)
same,z-score,[11]; [23],-0.278 and 0.00408
same,z-score,[12],-1.31 (inactive)
CCOc1ccccc1OCCN[C@H](C)Cc1ccc(OC)c(S(N)(=O)=O)c1,parasite load remaining,[1],30.6% (inactive)
same,viability,[1],71%
same,nuclear beta-catenin stimulation,[2]; at 10 µM,0.2% (inactive)
same,nuclear beta-catenin stimulation,"[2]; stimulation, at 2 µM",3%
same,insulin secretion stimulation,[3],1.6% (inactive)
same,viability decrease,[4],4.2% (inactive)
same,tube area decrease,[5],-2.4% (inactive)
same,GLP1 secretion stimulation,[6],2.3% (inactive)
same,inhibition of viability,[7],4.1% (inactive)
same,viability decrease (inhibition),[8],6.6% (inactive)
same,viability decrease (inhibition),[9],5.8% (inactive)
same,fold change,[10]; [18],0.868 (inactive)
same,fold change,[10]; [19],1.51
same,cell count,[10]; [20],9140
same,cell count,[10]; [21],10500
same,z-score,[11]; [22],-0.622 (inactive)
same,z-score,[11]; [23],-1.24
same,remaining NAD,[13],10 nM (inactive)
same,z-score,[12],-0.32 (inactive)
C=C1C[C@H]2[C@@H]3C=C(C)C4=CC(=O)CC[C@]4(C)[C@H]3CC[C@]2(C)[C@@]1(OC(C)=O)C(C)=O,parasite load remaining,[1],14.5% (inactive)
same,viability,[1],66%
same,nuclear beta-catenin stimulation,[2]; at 10 µM,-0.2% (inactive)
same,nuclear beta-catenin stimulation,"[2]; stimulation, at 2 µM",0.8%
same,insulin secretion stimulation,[3],0.5% (inactive)
same,viability decrease,[4],37.4% (inactive)
same,tube area decrease,[5],-17.7% (inactive)
same,GLP1 secretion stimulation,[6],-1.4% (inactive)
same,inhibition of viability,[7],62% (active)
same,viability decrease (inhibition),[8],61.1% (active)
same,viability decrease (inhibition),[9],53.6% (active)
same,fold change,[10]; [18],0.868 (inactive)
same,fold change,[10]; [19],1.42
same,cell count,[10]; [20],5790
same,cell count,[10]; [21],6660
same,z-score,[11]; [22],0.533 (inactive) and 0.334 (inactive)
same,z-score,[11]; [23],0.392 and 1.14
same,remaining NAD,[13],15 nM (inactive)
same,luciferase signal,[15],64 AU (inactive)
same,z-score,[12],-0.29 (inactive)
CC1(C)[C@@H](OC(=O)CCC(=O)O)CC[C@]2(C)[C@H]3C(=O)C=C4[C@@H]5C[C@@](C)(C(=O)O)CC[C@]5(C)CC[C@@]4(C)[C@]3(C)CC[C@@H]12,fluorescence slope change,[16],123% (active)
same,survival,[17],4.33 (inactive)
same,parasite load remaining,[1],77.3% (inactive)
same,viability,[1],94.7%
same,nuclear beta-catenin stimulation,[2]; at 10 µM,4.8% (inactive)
same,nuclear beta-catenin stimulation,"[2]; stimulation, at 2 µM",1.3%
same,insulin secretion stimulation,[3],-1% (inactive)
same,viability decrease,[4],50.3% (active)
same,tube area decrease,[5],15.3% (inactive)
same,GLP1 secretion stimulation,[6],2.7% (inactive)
same,inhibition of viability,[7],43.6% (inactive)
same,viability decrease (inhibition),[8],15.1% (inactive)
same,viability decrease (inhibition),[9],35.6% (inactive)
same,fold change,[10]; [18],0.87 (inactive)
same,fold change,[10]; [19],1.72
same,cell count,[10]; [20],9330
same,cell count,[10]; [21],10700
same,z-score,[11]; [22],0.704 (inactive)
same,z-score,[11]; [23],0.0878
same,remaining NAD,[13],10 nM (inactive)
same,luciferase signal,[15],60 AU (inactive)
